The source of these data is PubChem BioAssay.

For experiment [1], the target named is Albumin (Bos taurus) (UniProt P02769). Kind of experiment: compounds binding labelled BSA control protein – biochemical, small-molecule microarray, Alexa647 label, 635/667 nm fluorescence, artefact control for SMM control protein annotation, profiling panel (AID 1118).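 Also: score merges 667 nm emission intensity and signal-to-noise per printed compound spot.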 The note with it: BSA-A647 binding, fluorescence 635 nm, higher = more signal.
Experiment [2] in a line: probe aXIP binding to arrayed compounds – biochemical, NeuroSMM set, 635/667 nm fluorescence, primary screen (AID 1119).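 Also: probe is the protein aXip251-270 applied at 1 µg/mL to compound-printed slides; binding of probe to printed compounds measured as 667 nm fluorescence plus signal to noise.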 The note with it: small-molecule microarray, higher = more signal, called active from +8 up or from −8 down.
The nature of experiment [3]: probe aNOTCH3 binding on compound microarray – biochemical, small-molecule microarray, 635/667 nm fluorescence, primary screen (AID 1120).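 Also: probe is a biotin-tagged antibody raised against NOTCH3 rather than NOTCH3 protein; score merges spot fluorescence near 667 nm with spot signal to noise.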 The note with it: higher = more signal.
Experiment [4] in a line: probe aNOTCH2 binding on compound microarray – biochemical, small-molecule microarray, 635/667 nm fluorescence, primary screen (AID 1121).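 Also: score merges feature fluorescence read at 667 nm with its signal to noise.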 The note with it: higher = more signal.
In experiment [5] the target is Carbonic anhydrase 2 (Homo sapiens) (UniProt P00918). Kind of experiment: compounds binding carbonic anhydrase 2 – biochemical, small-molecule microarray, Alexa647-labelled CAII, profiling panel (AID 1122). The note with it: CAII-A647 binding fluorescence, higher = more signal.
Experiment [6] in a line: COS7 lysate on small-molecule microarray, probe aHis, 635 nm (AID 1123).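 Also: z-score combines 667nm fluorescence intensity with signal-to-noise per printed compound spot.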 The following applies: COS7 cell lysate, fluorescence, higher = more signal.
A short description of experiment [7]: probe aLAP1 signal on lysate-treated microarray – cell lysate, small-molecule microarray, COS7 lysate, primary screen (AID 1124).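 Also: lysate comes from COS7 cells expressing LAP1 and is applied at 0.3 µg/mL; score merges spot fluorescence near 667 nm with signal-to-noise over triplicate slides.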 The following applies: probe aLAP1, fluorescence, higher = more signal.
Experiment [8] has as its system Sam68 (KHDRBS1). Kind of experiment: compounds binding KHDRBS1 protein – biochemical, small-molecule microarray, 635 nm fluorescence, primary screen (AID 1125).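 Also: score merges 667 nm channel intensity with signal to noise over triplicate slides.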 The following applies: higher = more signal.
Experiment [9] concerns Chordin-like protein 2 (CHRDL2). Kind of experiment: compounds binding chordin-like 2 – biochemical, small-molecule microarray, 635 nm fluorescence, primary screen (AID 1126).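 Also: printed compound slides probed with Chrdl2 protein at 4 µg/mL for 1 h at 4 C; score merges 667 nm emission intensity with signal to noise over three replicate slides.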 The note with it: fluorescence 635 nm, higher = more signal.
Experiment [10] has as its target Concanavalin-A (Canavalia ensiformis) (UniProt P02866). Kind of experiment: compounds binding concanavalin A lectin – biochemical, small-molecule microarray, Alexa647 label, 635 nm, artefact control for SMM control protein annotation, primary screen (AID 1127).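 Also: z combines 667 nm emission intensity with signal-to-noise across three replicate slides.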 The following applies: ConA-A647 binding fluorescence, higher = more signal.
Experiment [11] can be described thus: compounds binding Alexa647 anti-His antibody – biochemical, small-molecule microarray, 635 nm fluorescence, artefact control for SMM control protein annotation, primary screen (AID 1128).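 Also: score merges feature fluorescence with signal-to-noise for each printed compound spot.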 The following applies: higher = more signal.
Experiment [12] has as its system Human papillomavirus type 1a E7 protein (residues 1-88). Kind of experiment: HPV1a E7 small-molecule binders, primary screen, biochemical, small-molecule microarray, residues 1-88, 635 nm (AID 1129). The following applies: small-molecule microarray binding, fluorescence 635 nm; higher = more signal.
In experiment [13] the target is Focal adhesion kinase 1 (Homo sapiens) (UniProt Q05397). Kind of experiment: PTK2 protein binding on printed compound slides – biochemical, small-molecule microarray, 635/667 nm fluorescence, BSA, DTT, primary screen (AID 1130).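 Also: composite of spot emission at 667 nm and signal to noise over triplicate slides.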 The following applies: 635 nm fluorescence, higher = more signal.
For experiment [14], the system named is Fibrinogen (Alexa647-labelled). Kind of experiment: Alexa647-fibrinogen binding to printed small molecules – biochemical, small-molecule microarray, 635/667 nm fluorescence, artefact control for SMM control-protein annotation, profiling panel (AID 1131).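 Also: z-score merges 667 nm fluorescence with per-spot signal-to-noise over triplicate slides.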 The note with it: fibrinogen-A647 binding fluorescence, higher = more signal.
In experiment [15] the target is Follistatin (Homo sapiens) (UniProt P19883). Kind of experiment: FST protein binding to printed compounds – biochemical, small-molecule microarray, 635/667 nm fluorescence, primary screen (AID 1132). The note with it: 635 nm fluorescence, higher = more signal.
The target of experiment [16] is Fibroblast growth factor 2 (Homo sapiens) (UniProt P09038). Kind of experiment: basic fibroblast growth factor binding to printed compounds – biochemical, small-molecule microarray, 635/667 nm fluorescence, primary screen (AID 1133). The note with it: FGF2, fluorescence 635/667, higher = more signal.
Experiment [17] is described as follows: JC-1 mitochondrial potential readout, lung cancer cells – cell-based, A549, JC-1 fluorescence, basal, 24 h, 100 nL, profiling panel (AID 1138).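 Also: A549 lung adenocarcinoma cells under basal conditions with no added stimulus; test concentration not given here.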 The note with it: higher = more signal.
For experiment [18], the system named is Lefty1. Kind of experiment: Lefty1 protein binding to printed compounds – biochemical, small-molecule microarray, 635/667 nm fluorescence, primary screen (AID 1139). The following applies: fluorescence 635/667, higher = more signal.
Experiment [19] relates to wheat germ agglutinin (Triticum aestivum), Alexa647-labelled. Kind of experiment: Alexa647-WGA lectin binding to printed small molecules – biochemical, small-molecule microarray, 635/667 nm fluorescence, artefact control for SMM control-protein annotation, profiling panel (AID 1140).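 Also: score merges 667 nm feature emission with signal to noise over triplicate slides.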 The note with it: WGA-A647 binding, 635 nm fluorescence, higher = more signal.
In experiment [20] the target is Luciferin 4-monooxygenase (Photinus pyralis) (UniProt P08659). Kind of experiment: inhibition of purified Photinus pyralis luciferase – biochemical, luminescence, purified enzyme, 2006 set, primary screen (AID 1141).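 Also: cell-free assay with purified firefly luciferase at 100 ng per well in PBS; test concentration not given here.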 The following applies: purified firefly luciferase, SteadyGlo luminescence, 30 min; higher = more signal, called active from +8 up or from −8 down.

SMILES strings stand for the structures. Calls of active or inactive are those of the source.

Chain of Concanavalin-A (Canavalia ensiformis) (P02866 whole entry, looked up): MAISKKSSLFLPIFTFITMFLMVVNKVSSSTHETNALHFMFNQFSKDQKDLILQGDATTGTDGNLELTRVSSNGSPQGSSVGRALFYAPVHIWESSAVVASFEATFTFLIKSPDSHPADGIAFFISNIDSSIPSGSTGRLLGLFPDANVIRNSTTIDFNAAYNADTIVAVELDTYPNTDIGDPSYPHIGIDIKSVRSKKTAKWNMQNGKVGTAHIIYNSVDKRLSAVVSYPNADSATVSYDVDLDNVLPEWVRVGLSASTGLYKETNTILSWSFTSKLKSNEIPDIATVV
Chain of Follistatin (Homo sapiens) (P19883 whole entry, looked up): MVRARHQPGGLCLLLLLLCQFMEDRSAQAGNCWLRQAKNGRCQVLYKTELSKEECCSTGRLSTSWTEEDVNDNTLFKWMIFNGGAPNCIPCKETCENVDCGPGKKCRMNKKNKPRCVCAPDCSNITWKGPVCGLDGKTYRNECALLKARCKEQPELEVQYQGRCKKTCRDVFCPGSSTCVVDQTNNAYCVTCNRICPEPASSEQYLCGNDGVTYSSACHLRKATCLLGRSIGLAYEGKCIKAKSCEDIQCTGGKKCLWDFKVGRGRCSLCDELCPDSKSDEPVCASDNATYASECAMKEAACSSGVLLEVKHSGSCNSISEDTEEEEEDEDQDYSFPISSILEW
Chain of Focal adhesion kinase 1 (Homo sapiens) (Q05397 whole entry, looked up): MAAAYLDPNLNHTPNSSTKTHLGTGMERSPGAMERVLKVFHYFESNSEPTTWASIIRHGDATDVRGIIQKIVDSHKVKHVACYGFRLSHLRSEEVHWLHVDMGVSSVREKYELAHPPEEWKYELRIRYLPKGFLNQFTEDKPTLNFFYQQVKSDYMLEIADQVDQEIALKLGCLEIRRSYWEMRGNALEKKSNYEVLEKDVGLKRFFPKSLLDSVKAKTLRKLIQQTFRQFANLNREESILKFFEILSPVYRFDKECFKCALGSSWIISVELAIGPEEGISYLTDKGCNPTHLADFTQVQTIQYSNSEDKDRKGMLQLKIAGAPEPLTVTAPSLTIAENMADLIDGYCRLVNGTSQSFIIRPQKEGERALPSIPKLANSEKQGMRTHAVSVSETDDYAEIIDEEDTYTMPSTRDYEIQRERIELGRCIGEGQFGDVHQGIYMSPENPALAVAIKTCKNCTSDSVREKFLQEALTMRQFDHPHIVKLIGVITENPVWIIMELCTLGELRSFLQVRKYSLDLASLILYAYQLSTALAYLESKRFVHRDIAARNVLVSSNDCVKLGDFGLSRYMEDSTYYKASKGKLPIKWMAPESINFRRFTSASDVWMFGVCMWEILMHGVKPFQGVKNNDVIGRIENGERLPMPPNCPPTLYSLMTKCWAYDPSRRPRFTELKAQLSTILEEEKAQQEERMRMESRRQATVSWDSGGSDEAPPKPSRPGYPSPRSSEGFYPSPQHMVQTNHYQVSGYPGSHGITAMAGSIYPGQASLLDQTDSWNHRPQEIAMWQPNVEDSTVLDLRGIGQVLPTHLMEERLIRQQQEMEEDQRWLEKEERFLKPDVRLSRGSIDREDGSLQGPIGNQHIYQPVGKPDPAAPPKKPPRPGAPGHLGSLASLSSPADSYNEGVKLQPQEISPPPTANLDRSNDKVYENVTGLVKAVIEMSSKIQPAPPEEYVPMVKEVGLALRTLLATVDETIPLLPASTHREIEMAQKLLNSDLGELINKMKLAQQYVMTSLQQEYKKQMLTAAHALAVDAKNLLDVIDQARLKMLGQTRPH
Chain of Fibroblast growth factor 2 (Homo sapiens) (P09038 whole entry, looked up): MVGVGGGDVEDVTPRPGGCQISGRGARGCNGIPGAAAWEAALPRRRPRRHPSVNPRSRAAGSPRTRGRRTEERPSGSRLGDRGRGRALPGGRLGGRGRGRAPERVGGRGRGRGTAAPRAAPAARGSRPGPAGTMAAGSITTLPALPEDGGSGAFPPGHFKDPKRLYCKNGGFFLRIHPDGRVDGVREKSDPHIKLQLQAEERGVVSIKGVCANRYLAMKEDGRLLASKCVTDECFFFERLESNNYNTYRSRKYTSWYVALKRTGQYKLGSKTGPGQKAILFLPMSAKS
Chain of Albumin (Bos taurus) (P02769 whole entry, looked up): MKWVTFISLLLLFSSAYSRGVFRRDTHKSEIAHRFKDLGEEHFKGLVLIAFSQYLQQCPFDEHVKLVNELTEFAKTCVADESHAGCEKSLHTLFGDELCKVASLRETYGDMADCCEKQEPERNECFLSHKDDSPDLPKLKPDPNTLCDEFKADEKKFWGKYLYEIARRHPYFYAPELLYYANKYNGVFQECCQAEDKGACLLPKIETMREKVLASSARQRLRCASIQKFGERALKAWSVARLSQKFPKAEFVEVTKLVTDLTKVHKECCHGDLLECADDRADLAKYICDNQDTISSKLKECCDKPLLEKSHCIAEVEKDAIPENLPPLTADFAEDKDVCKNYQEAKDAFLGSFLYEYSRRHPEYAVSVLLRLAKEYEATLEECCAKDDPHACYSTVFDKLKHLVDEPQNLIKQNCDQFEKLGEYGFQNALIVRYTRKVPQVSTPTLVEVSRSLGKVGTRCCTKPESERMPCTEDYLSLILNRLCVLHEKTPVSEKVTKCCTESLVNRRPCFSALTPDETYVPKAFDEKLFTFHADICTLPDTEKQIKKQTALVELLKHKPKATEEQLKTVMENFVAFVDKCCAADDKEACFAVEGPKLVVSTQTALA
Chain of Luciferin 4-monooxygenase (Photinus pyralis) (P08659 whole entry, looked up): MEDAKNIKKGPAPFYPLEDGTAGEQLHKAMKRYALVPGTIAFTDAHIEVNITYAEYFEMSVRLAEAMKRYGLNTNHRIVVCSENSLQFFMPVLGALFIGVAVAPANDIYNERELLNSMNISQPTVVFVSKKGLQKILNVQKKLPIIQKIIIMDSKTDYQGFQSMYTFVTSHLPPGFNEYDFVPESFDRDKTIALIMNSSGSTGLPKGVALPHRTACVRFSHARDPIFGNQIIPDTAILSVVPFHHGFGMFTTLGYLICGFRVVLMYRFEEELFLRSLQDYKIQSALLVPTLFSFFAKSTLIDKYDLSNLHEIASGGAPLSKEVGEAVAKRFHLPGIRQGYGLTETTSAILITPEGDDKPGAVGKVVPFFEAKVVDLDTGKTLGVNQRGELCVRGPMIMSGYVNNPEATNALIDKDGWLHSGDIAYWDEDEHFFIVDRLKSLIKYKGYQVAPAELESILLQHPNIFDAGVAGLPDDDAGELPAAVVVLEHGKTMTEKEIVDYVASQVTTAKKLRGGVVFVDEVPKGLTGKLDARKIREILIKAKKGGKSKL

Take `O=C1OCC=C[C@H]2OC34C=CCN(CCN5CCOCC5)C(=O)[C@H]3N(CCCCCCO)C(=O)[C@@H]4[C@@H]12` (stereo not given in full): the composite z-score in experiment [1] is 0.509; in experiment [3], 0.0208; in experiment [4] it was -0.104; in experiment [5], 0.688; in experiment [6] it was 3.1; in experiment [7], 0.55. Moreover, the composite z-score in experiment [8] is 0.274; in experiment [9], 0.158; in experiment [10] it was 0.0683; in [11], 3.21; in [12] it was -0.206; in experiment [13], -0.0142. Also, the composite z-score in experiment [14] was -0.469; in [15], 0.277; in experiment [16] it was -0.131; in experiment [18], 0.659; in [19] it was -0.0261. Further, the composite Z-score in experiment [2] is -1.05 (inactive). The results for the z-score in [17] and in experiment [20] were 0.582 and -0.689 (inactive), respectively.
As to `C=C(CCCC)C(=O)CC[C@H](OC(=O)c1ccccc1-c1ccccc1C(=O)O)c1ccc(CO)o1`, the composite z-score is 0.734 in experiment [1]; -0.0014 in [3]; -0.14 in [4]; 0.15 in experiment [5]; 0.455 in experiment [6]; 0.645 in experiment [7]. Moreover, the composite z-score was 1.29 in experiment [8]; 0.82 in experiment [9]; 0.933 in [10]; 1.22 in experiment [11]; 1.22 in experiment [12]; -0.116 in [13]. Moreover, the composite z-score in [14] was 0.954; in [15], 1.1; in experiment [16], 0.905; in [18], 1.57; in experiment [19], 1.14. The composite Z-score in experiment [2] is 0.0663 (inactive). The z-score in experiment [17] is -0.541; in experiment [20] it was -1.96 (inactive).
As for `COC(=O)c1c(CC[C@@H](CO)NC(=O)Nc2ncn[nH]2)oc(C(=O)Cc2ccccc2)c1C(=O)OC`, the composite z-score in experiment [1] is -0.145; in experiment [3] it was 0.158; in experiment [4], -0.12; in experiment [5], 0.768; in experiment [6] it was 3.22; in experiment [7], 0.705. Also, the composite z-score in experiment [8] came to 0.885; in experiment [9], 1.08; in [10] it was 1.16; in [11], 0.936; in [12], 0.466; in [13] it was 0.108. Also, the composite z-score in [14] was found to be 0.915; in experiment [15], 1.08; in experiment [16], 1.58; in [18], 0.895; in experiment [19] it was 0.467. The composite Z-score in experiment [2] was 1 (inactive). Further, the values for the z-score in [17] and in experiment [20] were -0.491 and 1.03 (inactive), respectively.
Take `COCCOC(=O)N1C(=O)[C@@]2(c3cc(C#CCC(C(=O)OC)C(=O)OC)ccc31)[C@H](c1ccc(OCCO)cc1)N1[C@H](c3ccccc3)[C@H](c3ccccc3)OC(=O)[C@H]1[C@@H]2C(=O)NC[C@H](O)c1ccccc1`: the composite z-score in experiment [1] is 0.599; in [3], 0.272; in experiment [4], -0.132; in [5] it was 0.563; in [6], 2.42; in experiment [7] it was 0.41. Besides, the composite z-score in [8] is 1.32; in experiment [9], 0.45; in experiment [10], 1.01; in experiment [11], 1.18; in experiment [12] it was 1.22; in [13], 0.418. Moreover, the composite z-score in experiment [14] was 0.952; in experiment [15], 1.29; in experiment [16], 1.7; in experiment [18] it was 1.15; in [19], 0.422. The composite Z-score in [2] is -0.33 (inactive). Also, the z-score is -0.95 in [17] and -0.056 (inactive) in experiment [20].
Take `Cc1ccc(S[C@]2(C(=O)NCC(F)(F)F)CC(=O)N(C3Cc4ccccc4C3)[C@@H]2c2ccc(CO)cc2I)cc1`: the composite z-score in experiment [1] was 0.0944; in experiment [3], -0.207; in experiment [4], -0.156; in [5], 0.629; in experiment [6], 0.403; in [7], -0.245. The composite z-score in [8] was -0.292; in experiment [9], -1.18; in experiment [10], -1.71; in experiment [11], -1.2; in [12], -0.38; in [13], -0.493. Further, the composite z-score in experiment [14] was -0.161; in experiment [15], -1.14; in experiment [16], -1.01; in experiment [18], -1.36; in [19] it was 0.0728. The composite Z-score in experiment [2] was 0.325 (inactive). Moreover, the z-score in experiment [17] is 0.496; in [20], -0.727 (inactive).
